# Source: PubChem (National Center for Advancing Translational Sciences (NCATS))
# Only some compounds are listed: those with a hit (about 2.3% of all), similar ones and a draw of the others.
# FUS suppressor: rescues growth of FUS-expressing yeast | S. cerevisiae FUS-expressing, growth rescue, OD600, 24 h | 390,000 compounds, 0.24% hits | Potency, µM (highest dose often 76.6 µM), most hits filed as activators | AID 1347120; note: nearly all actives have a fitted effect of over 55% in size
#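 Cultures pregrown in 2.5% raffinose medium are shifted to minimal medium containing 2% galactose to express toxic FUS. Compounds are tested at several concentrations. After 24hr at 30C, growth is quantified at 600 nm absorbance.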
# CCT modulator: modulators of cytosolic chaperonin (CCT/TRiC) activity | purified chaperonin ATPase assay, HTRF ADP detection, 30 min | activity change, % (no concentration beside the values), hits read low | 360,000 compounds, 0.3% hits | AID 651819; in the data active = activity change below about -30%
#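 ATPase activity: ADP formed was measured by HTRF Transcreener (665/615 nm ratio) after 30 min at 37 deg C with 10 uM ATP. Compounds screened at one 76 uM concentration against 40 or 20 nM TRiC in Tris pH 7.4/KCl/MgCl2/DTT buffer.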
# aSyn rescue: inhibitors of alpha-synuclein toxicity in yeast; 370,000 compounds, 0.14% hits; Yeast expressing alpha-synuclein, growth rescue, BacTiter-Glo, 24 h; Potency, µM (series often up to 46.1 µM), actives largely listed as activators; AID 652106; note: nearly all actives have a fitted effect of over 65% in size
#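 Galactose-induced alpha-syn yeast (OD600=0.02, raffinose-pregrown) + pinned cpd, 24 hr, 30 deg C; growth by BacTiter-Glo luminescence. Growth restoration scores as activation.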
# MmCpn inh: M. maripaludis TRiC chaperonin inhibition; purified Mm-Cpn ATPase, ADP Transcreener TR-FRET; Potency, µM (series often up to 76.9 µM), hits mostly inhibitors; 330,000 compounds, 0.031% hits; note: nearly all actives have a fitted effect of over 80% in size
#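 ATPase read-out: TR-FRET ADP immunoassay (anti-ADP Eu cryptate vs ADP-d2), ex 320 nm, em 590/665 nm; signal drops as ADP forms. Enzyme 25 nM, ATP 10 uM, 30 min at 37°C after 10 min compound preincubation.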
# Abeta yeast res: compounds reversing amyloid beta toxicity in yeast. 410,000 compounds, 0.063% hits. yeast expressing A-beta42, growth rescue, OD600, 48 h; response scale: 0% DMSO, 100% iron-clioquinol control. Potency, µM (series often up to 46.1 µM), actives largely listed as activators; note: nearly all actives have a fitted effect of over 55% in size
#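 Yeast A-beta toxicity model in growth medium with pinned compounds, 48 h at 30 C; growth read as absorbance at 600 nm. Normalized to FeCl3/clioquinol equimolar mix (positive) and DMSO (negative).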
# TDP43 rescue: TDP-43 toxicity inhibition in yeast; TDP-43 expressing yeast growth rescue, BacTiter-Glo, 24 h; AID 652104; Potency, µM (series often up to 46.1 µM), usual class: activators; 410,000 compounds, 1.8% hits; note: nearly all actives have a fitted effect of over 50% in size
#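 Readout is BacTiter-Glo luminescence of cell growth, so inhibitors register as activators. TDP-43-expressing yeast at OD600=0.02 in galactose medium, after raffinose pregrowth to mid-log, were incubated with compound for 24 hr at 30 deg C.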
# Hits are given with their value; . = inactive; ? = inconclusive; / = not tested or not shown; [ ] = another dose, or the depositor's remark. Unless noted, calls come from the whole dose curve; as a rule, active = well fitted curve in the direction sought with a large enough effect; inconclusive = small, poorly fitted or top-dose-only effect, or another doubt; inactive = no such curve, though single readings can be large; an effect the other way counts as inactive or inconclusive.
SMILES,FUS suppressor,CCT modulator,aSyn rescue,MmCpn inh,Abeta yeast res,TDP43 rescue
Cc1cc(Nc2ccc(C(C)C)cc2)n2ncnc2n1,.,.,.,.,.,11µM
Cc1ccccc1CS(=O)(=O)c1ncc(Cl)c(C(=O)Nc2ccc(F)cc2)n1,.,.,.,.,.,11µM
Cc1cc(C(=O)Nc2nnc(C(F)(F)F)s2)no1,.,.,.,.,.,.
Clc1ccc(Sc2ccccn2)cc1,.,.,.,.,.,.
O=[N+]([O-])c1ccc(O)c(/C=N/Nc2ncnc3c2cnn3-c2ccccc2)c1,.,.,.,.,.,7.9µM
CC(C)OP(=O)(O)C(C)NC(=O)OCc1ccccc1 (configuration not stated),.,/,/,/,/,/
OCCNCCOc1ccccc1F,.,.,.,.,.,.
O=C(NCCc1csc(-c2cccc(F)c2)n1)c1cccs1,.,/,/,/,.,16µM
CCc1nc2c(OCCC3CCCCC3)cccn2c1N(C)C(=O)c1ccncc1,.,.,.,/,.,.
COc1ccccc1C(=O)Nc1cccc2cccnc12,.,.,.,.,.,3.2µM
S=C(Nc1ccccc1Oc1ccccc1)Nc1cccc(Cl)c1Cl,/,.,.,.,.,22.4µM
c1cc(SC2CCCCC2)cc(-c2nc3cnccn3c2NC2CCCCC2)c1,.,.,.,.,.,22µM
Oc1ccc(/C=N/Nc2ncc(Br)cn2)c(O)c1,.,.,17.8µM,.,.,.
CCOC(=O)c1nc(N2CCN(C(=O)OCC)CC2)c2c3c(sc2n1)CCCC3,.,.,16µM,.,.,.
O=C(CCS(=O)(=O)c1ccccc1)Nc1ccc(F)cc1Cl,.,/,/,/,/,/
COc1ccc2c(C(=O)NCCCCO)c(-c3ccc(S(C)(=O)=O)cc3)sc2c1,.,.,.,.,.,.
FC(F)(F)Oc1cccc(Cn2ccc3ccc(-c4ccc5ccn(Cc6ccccc6)c5c4)cc32)c1,.,/,/,/,/,/
CC(C)(C)c1ccc(OCCNC(=S)Nc2ccccc2)cc1,.,.,.,?,.,13µM
C[C@@H]1[C@@H](c2ccccc2)OC(O)([C@H](Cc2ccccc2)NC(=O)OC(C)(C)C)CN1C (some centres not stated),.,/,/,/,/,/
Cc1ccc(C(=O)OCn2ncc(Cl)c(Cl)c2=O)cc1,.,.,.,?,.,3.2µM
Cc1ccc(C)c(NS(=O)(=O)c2cc(C(=O)N3CCc4ccccc4C3)ccc2Cl)c1,?,.,16µM,.,.,.
Cc1cccc(-n2ccnc2SCC(=O)Nc2ccccc2C(F)(F)F)c1,.,/,.,/,.,.
COc1ccc(C)cc1NC(=O)CSc1ccc(-c2ccco2)nn1,.,.,.,.,.,17.8µM
S=c1[nH]c2ccccc2n2cccc12,.,.,.,.,11µM,13µM
O=C(Nc1ccccc1)Nc1cccc2cccnc12,.,.,.,.,.,7.1µM
SMILES,FUS suppressor,CCT modulator,aSyn rescue,MmCpn inh,Abeta yeast res,TDP43 rescue
O=C(c1cnn(-c2ccc(F)cc2)c1-n1cccc1)N1CCN(c2cccc(Cl)c2)CC1,.,/,.,/,.,13µM
Cc1cccc(C)c1OCC(=O)NCC1COc2ccccc2O1 (configuration not stated),.,.,.,.,.,16µM
O=S(=O)(c1cnc2ccccc2c1)N1CCN(c2nc(-c3cccs3)nc3ccccc23)CC1,/,/,.,/,/,/
CCCCCCc1cc2cc(-c3nnc(-c4cccc(Cl)c4)o3)c(=O)oc2cc1O,.,/,/,/,.,.
CC(C)Sc1ncc(Cl)c(C(=O)N(Cc2ccc(F)cc2)C2CCS(=O)(=O)C2)n1 (configuration not stated),.,/,/,/,.,.
N/C(=N\C(=S)Nc1ccc2c(c1)OCO2)c1ccccc1,.,.,.,/,?,20µM
CCOC(=O)c1ccc(S(=O)(=O)NCC(c2ccc(N(C)C)cc2)c2c[nH]c3ccccc23)cc1 (configuration not stated),?,.,.,.,.,3.16µM
CCN(CC)C(=O)CC[C@H]1CC[C@]2(CCCN(Cc3nccn3C)C2)O1,.,/,/,/,/,/
COc1cccc(OCc2nc3ccccc3n2Cc2ccccc2)c1,.,/,/,/,?,22µM
O=C(Cc1ccccc1)NCCCc1ccccc1,.,.,.,.,.,?
O=C(NC(=S)Nc1ccccc1N1CCCCC1)c1ccccc1,.,.,.,.,.,11.2µM
COc1ccc(NC(=O)CN(C)C(=O)c2cccc(S(=O)(=O)N3CCN(c4ccc(F)cc4)CC3)c2)cc1,22µM,.,.,/,.,.
O=C1Nc2ccc(I)cc2C1=Cc1cc(Br)c(O)c(Br)c1,/,/,3.2µM,/,/,/
COCC(=O)n1nc(NCc2ccc(OC)cc2)nc1NCc1ccc(OC)cc1,.,.,.,.,.,18µM
COc1cccc(CN2CCN(C(=O)c3oc4c(F)cccc4c3C)CC2=O)c1,.,.,.,.,.,20µM
Cc1cc(C)cc(NS(=O)(=O)c2c(C)nc3scc(C)n3c2=O)c1,.,/,/,/,.,?
CCN(Cc1ccccc1)c1ncnc2c1cnn2-c1ccc(F)cc1,.,/,/,/,.,25µM
COc1ccc(CNS(=O)(=O)CC2NCc3ccc(C)cc32)cc1 (configuration not stated),.,/,/,/,/,/
Cc1ccc(C)n1C1CCS(=O)(=O)C1 (configuration not stated),.,.,.,.,.,.
COc1cccc(N(C)C(=O)[C@@H](C)[C@@H](O)c2ccc(Cl)cc2)c1,.,/,/,/,/,/
Clc1cccc(Cc2c(-c3ccco3)nc3c4ccccc4ccn23)c1,.,.,.,/,.,?
CCOC(=O)[C@]12CCC=C1N(CCC1=CCCCC1)C(=O)[C@H](CC(=O)NCc1ccccc1)C2,.,.,.,/,.,.
